Screening data deposited in PubChem BioAssay by The Scripps Research Institute Molecular Screening Center.
An excerpt weighted towards active compounds, which were near 2.5% of everything screened.
ULK1 primary: ULK1 kinase inhibitors, primary screen, biochemical, AlphaScreen; AID 1259251, 2017; inhibition, % at 5.96 µM; hit rate 1.9% among 30,000; AlphaScreen Atg13 phosphorylation by ULK1, luminescence; in the data active = inhibition above about 43%;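 also: 0% = median of compound wells and 100% = no enzyme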
ASK1 inh: ASK1 kinase inhibitors, primary screen, biochemical, AlphaScreen. inhibition, % at 7.44 µM. hit rate 0.99% among 22,000. AlphaScreen MKK6 phosphorylation by ASK1, luminescence. Mitogen-activated protein kinase kinase kinase 5 (Homo sapiens), Q99683; in the data active = inhibition above about 35%;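 also: 0% = median of compound wells and 100% = no enzyme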
The depositor's hits bear a star; · = not tested or not shown.

SMILES | ULK1 primary | ASK1 inh
CC(C)(O)[C@@H]1[C@H]2OC(=O)[C@@H]1[C@]1(O)CC3O[C@]34C(=O)O[C@H]2[C@@]41C (some centres not stated) | 1 | ·
[F-].[Sn+2] | -1 | ·
O=C(Cl)Cc1cccs1 | 4 | ·
CCC(=O)OC(Cc1ccccc1)(c1ccccc1)[C@H](C)CN(C)C (some centres not stated) | 95* | ·
CN(C)[C@@H]1C(=O)C(C(N)=O)=C(O)[C@@]2(O)C(=O)C3=C(O)c4c(O)ccc(Cl)c4[C@@](C)(O)C3C[C@@H]12 (some centres not stated) | 49* | ·
C[C@H](N)[C@H](O)c1ccccc1 | -10 | ·
CC12CCC(=O)C=C1CC[C@@H]1[C@@H]2CCC2(C)[C@H]1CC[C@]2(C)O (some centres not stated) | 4 | ·
C[C@H](N)[C@H](O)c1ccc(O)c(O)c1 | 71* | ·
Cc1cc2c(NC3CCCNC3)cccc2nn1 (configuration not stated) | 37 | -48
CN(C)[C@@H]1C(=O)C(C(N)=O)=C(O)[C@@]2(O)C(=O)C3=C(O)c4c(O)cccc4[C@@](C)(O)[C@H]3C[C@@H]12 | 24 | ·
CN(C)C1C(=O)C(C(N)=O)=C(O)C2(O)C(=O)C3=C(O)c4c(O)cccc4C(C)(O)C3CC12 (configuration not stated) | 72* | ·
CCN(CC)C(=O)N[C@H]1C=C2c3cccc4[nH]cc(c34)C[C@H]2N(C)C1 | 62* | ·
CC12C/C(=C/O)C(=O)C[C@@H]1CC[C@@H]1[C@@H]2CCC2(C)[C@H]1CC[C@]2(C)O (some centres not stated) | 0 | ·
CC(CC(C(N)=O)(c1ccccc1)c1ccccc1)N(C)C (configuration not stated) | 2 | ·
CC(CO)NC(=O)C1C=C2c3cccc4[nH]cc(c34)C[C@H]2N(C)C1 (some centres not stated) | 22 | ·
